Records with an inconclusive call do not appear. Active and inactive are the calls of the source. Calls follow the shape of the dose curve; as a rule, active = well fitted inhibition curve with a large enough effect; inconclusive = small, poorly fitted or top-dose-only effect; inactive = no such curve, though single readings can be large or run the other way.
Potency is read from the fitted curve at half-maximal effect.

The test is described as follows: Acumen qHTS Assay for Inhibitors of the mTORC1 Signaling Pathway in MEF (Tsc2-/-, p53-/-) Cells: Hit Validation.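 Also: phospho-rpS6 Ser235/236 immunofluorescence normalized to propidium iodide cell count; nearly all actives have a fitted effect of over 65% in size.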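 As to activity change, negative = inhibition: cells exposed to compound for 24 hours; plate controls were DMSO for no effect and 7.5 nM rapamycin control for full effect.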 The following applies: Acumen imaging; activity change, negative = inhibition: at 37.3 µM (top of the series).
Consider `COc1ccc(N2CCN(C(=O)C3CCN(Cc4nc(-c5ccc(Cl)cc5)oc4C)CC3)CC2)cc1`, for which the activity change, negative = inhibition is -10.9%.
On the same count and under the same terms, the figure for `Oc1ccccc1Nc1nc(-c2ccccc2)c2cc(Cl)ccc2n1` is -6.7%.
In the case of `CCS(=O)(=O)c1ncc(Cl)c(C(=O)Nc2ccccc2)n1`, the Potency is 1.31 µM (active).
The same measure, in the same setting: the figure for `O=C(NC1CCN(Cc2ccccc2)CC1)c1ccc(Cn2c(=O)c3ccccc3n(Cc3ccc(F)cc3)c2=O)cc1` is 3.69 µM (active); for `CCN(CC)CCNC(=O)c1cc(-c2ccc(Br)s2)nc2ccccc12` it is 11.7 µM (active).
`CCOC(=O)N1CCN(Cc2nc3cc(NC(=O)c4ccccc4OC)ccc3n2C(C)C)CC1`: the activity change, negative = inhibition was -28.8%.
On to `CC1C(=O)N2CCCc3cc(S(=O)(=O)Nc4ccc(Br)cc4F)cc1c32` (stereo not given), for which the Potency was 4.65 µM (active).
For `COc1ccc(N2CC(c3nc(-c4cc(OC)c(OC)c(OC)c4)no3)CC2=O)cc1Cl` (stereo not given), the activity change, negative = inhibition amounted to 5.08%.
Regarding `Cc1cccn2c(Nc3ccccc3)c(-c3cccs3)nc12`, the activity change, negative = inhibition was 26.1%.
For the compound `CCCS(=O)(=O)c1ncc(Cl)c(C(=O)N2CCN(c3ccc(OC)cc3)CC2)n1`, the Potency was 7.36 µM (active).
Consider `CCOc1ccc(CCNCc2c(C(=O)O)n(Cc3ccc(C)cc3)c3cc(OC)ccc23)cc1`, for which the activity change, negative = inhibition is -26.5%.
Regarding `COc1ccccc1N1CCN(C(=O)c2cnc(N3CCCCC3)c3ccccc23)CC1`, the Potency was 0.927 µM (active).
As for `COc1ccc(-c2nc3cc(NC(=O)Cc4ccc(Cl)cc4)ccc3o2)cc1OC`, the activity change, negative = inhibition is -60.1%.
Still for that read-out and setting: with `Cc1ccc(S(=O)(=O)c2nc(-c3cccs3)oc2SCC(=O)Nc2cc(C)cc(C)c2)cc1` the figure was -132%.
Consider `O=C(COc1ccccc1-c1nc(-c2ccccc2)no1)Nc1cccc([N+](=O)[O-])c1`, for which the Potency was 1.04 µM (active).

The record behind these values is PubChem BioAssay AID651784 (National Center for Advancing Translational Sciences (NCATS), 2012).
